# Whole data set: some 33,000 sequences, median “E-score (dimensionless, -0.5 to 0.5)” near -0.058, cut for the highest 2% near 0.35. The sample holds the highest values, similar sequences and a random draw of the others, so the mix is not that of the screen.
# Tested on: MvaT
# Experiment: PBM 8-mer E-score (mean of HK and ME arrays) (E-score (dimensionless, -0.5 to 0.5)); higher = stronger relative binding preference
# Method in brief: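 Full-length P. aeruginosa MvaT, with glutathione S-transferase fused to its N-terminus (cloned into pTH6838 by isothermal assembly), was tested by protein binding microarray using a previously described protocol. Two universal double-stranded 60-mer arrays (ME and HK) were used, each with a constant 25-mer primer region and a variable 35-mer region covering all 8-mers. The rank-based 8-mer E-score (-0.5 to 0.5) is the mean of the two arrays, parsed with a custom Python script.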
row,Sequence,PBM 8-mer E-score
1,GAGGCACC,-0.229
2,ACAGGACT,-0.164
3,ATAATCTG,0.196
4,GGTATATA,0.355
5,GAGTACAC,-0.00583
6,CTTGGTTA,0.0108
7,CTATGTTA,0.278
8,AATATTTA,0.45
9,AAAAATCA,0.0153
10,CCATATAG,0.084
11,AAATAACG,0.331
12,ACATTACC,0.113
13,TTATTAAA,0.409
14,TAACAATA,0.394
15,CCTAACCA,-0.103
16,ACCCAAAC,0.192
17,AGTTATCA,0.242
18,AGATTGAC,-0.15
19,CTATATTC,0.204
20,AAACAAGA,0.166
21,AATCAATT,0.246
22,AATTTAGA,0.183
23,TATATACA,0.456
24,GTAATACA,0.295
25,ATAATACG,0.354

row,Sequence,PBM 8-mer E-score
1,ATTTAACG,0.255
2,AATATAGA,0.365
3,CGAATAAG,0.122
4,AGATTAAA,0.178
5,TACCAAGA,-0.0377
6,TGTATAAA,0.258
7,ATAAAAGA,0.263
8,GATAACTA,0.198
9,ATTTAGAA,0.321
10,CTGTCCTA,-0.112
11,ACCTATGG,-0.149
12,AGTTTATA,0.424
13,ATAACTAC,0.272
14,AAGTTATT,0.415
15,AAAGACCC,-0.224
16,AACTAATA,0.323
17,GCTATTAA,0.272
18,CTGAGCAA,-0.0891
19,CAGCTTAG,-0.203
20,AGAATATC,0.195
21,ATAATAGC,0.362
22,AACTAGTA,0.303
23,AATTACGT,0.263
24,CATTTATC,0.241
25,CATAATGC,0.111

row,Sequence,PBM 8-mer E-score
1,TCCCGGAA,-0.126
2,CTGGGATA,-0.0515
3,CTCATTTA,0.172
4,CCGCACGG,-0.212
5,ATCCGAGG,-0.119
6,ATAGTGTG,0.179
7,CTGTTATC,0.0487
8,ATTATACC,0.337
9,CGTCCAAC,-0.205
10,TATAATCA,0.389
11,GTATAAAA,0.216
12,AATAAATC,0.319
13,TATATGAA,0.382
14,ATTATACA,0.388
15,CAATTCTA,0.109
16,GATCGTGA,-0.153
17,AAATTGTA,0.267
18,CAGCTCGG,-0.199
19,CTAATAGC,0.0517
20,AAACATAC,0.284
21,CTTATATA,0.452
22,AGATTATG,0.189
23,TACATTAA,0.38
24,CCCTAAGA,-0.184
25,ACATTTTG,0.0944

row,Sequence,PBM 8-mer E-score
1,AATTAGGG,0.137
2,AGTTAACC,0.142
3,AGACGAAC,-0.107
4,ATTAACAC,0.328
5,AGATAACC,-0.021
6,AATATTGA,0.327
7,TATATAAA,0.47
8,CCTATATC,0.0838
9,CAGTTCAC,-0.0234
10,ATAGTAAC,0.271
11,CTACATTA,0.241
12,CGCCCATC,-0.117
13,GAGCGTAC,-0.233
14,CTGTTAAC,0.141
15,AAAATACA,0.25
16,CAACCCGA,-0.0421
17,AATACAAG,0.208
18,GAGCCGAC,-0.262
19,TAAGAACA,0.123
20,GAATAATA,0.446
21,AAGGTGGG,-0.155
22,TCGTATAA,0.148
23,AAAGTTTC,0.296
24,TAACTTAA,0.406
25,ATATATAG,0.468

row,Sequence,PBM 8-mer E-score
1,AAGTTTAA,0.357
2,ACTATAAT,0.436
3,GCCTAGCC,-0.187
4,AGGACGGA,-0.0832
5,GACAGAAC,-0.0903
6,CGATTAAA,0.218
7,GTACATAA,0.297
8,GATAGTTA,0.311
9,GGTCGAAC,-0.0987
10,AATAACAT,0.32
11,ACGGACGA,-0.238
12,ATATAAGG,0.31
13,AATATGTC,0.233
14,GGATTTTA,0.112
15,CTAATATA,0.434
16,AATTACAG,0.268
17,AACATATT,0.392
18,ATAATGGA,0.238
19,AATTAATT,0.469
20,AATTCACA,0.206
21,CAAATAAC,0.341
22,GGAAATCA,-0.0787
23,AATAGTTA,0.387
24,ATAAGTTA,0.441
25,AGCACAAA,0.0677

row,Sequence,PBM 8-mer E-score
1,AATATACA,0.413
2,TTATAAAA,0.399
3,GTCGATCA,-0.174
4,CTAAGTTA,0.352
5,ACTACGAG,0.0492
6,GAAATATC,0.227
7,TACTCTGA,-0.066
8,AGAAAGGC,-0.118
9,AATGTGAG,0.0855
10,GTCCAATA,0.0714
11,ACGAGTAC,0.047
12,AAGACATG,0.0346
13,ACGTTAGC,-0.113
14,GAATATCC,0.0901
15,ACTATAGA,0.127
16,ACAACAAT,0.372
17,AGTATAGG,0.0335
18,ATCTTTAG,0.14
19,CATGAGAA,-0.0314
20,AAATAGTC,0.235
21,GTTATTCA,0.236
22,GTTTTCAA,0.148
23,ATTATTTC,0.352
24,CGTTGGCC,-0.25
25,AAGGAATG,0.0374

row,Sequence,PBM 8-mer E-score
1,GATAATCC,0.175
2,ACTAGGCT,-0.105
3,AAGTAATA,0.379
4,GACGCTGC,-0.183
5,GTACATTA,0.308
6,GAAGGAGA,-0.255
7,CAATAACA,0.283
8,CAATAAAC,0.254
9,ACTTTATC,0.105
10,CTATTTTA,0.261
11,GCCTAAAA,-0.0431
12,TATTTTAA,0.41
13,TGATATAA,0.353
14,GTAAATCA,0.189
15,GCCTGTCC,-0.241
16,AACTTAAG,0.333
17,ATATCGAG,0.208
18,GATATTAC,0.293
19,ATAACTTG,0.38
20,CAAACTTA,0.272
21,CAAGCGTG,-0.266
22,TATTTAAA,0.433
23,AACCCAGT,-0.0508
24,AATTATCG,0.336
25,CGCTATTA,0.18

row,Sequence,PBM 8-mer E-score
1,AAATAAAC,0.334
2,GAAAATAA,0.349
3,TGCAGGCA,-0.0892
4,TAATAGAA,0.254
5,CTGTATTC,0.0463
6,GAATTATA,0.374
7,GCTATTAC,0.121
8,ATAATTTA,0.416
9,CTATTGTC,0.12
10,GTATTAAC,0.39
11,CTTTATCA,0.182
12,ATCATAAA,0.308
13,CTAAGCAC,-0.0271
14,ATATATTG,0.446
15,AGTGCTAC,-0.0841
16,ATGCATAG,-0.0132
17,CCTGTCCG,-0.203
18,AATAAGAT,0.356
19,AGATATAA,0.373
20,CCATAATA,0.287
21,GATATTGA,0.228
22,CTATAACC,0.155
23,ATTTAAAC,0.398
24,ACTTTTAG,0.112
25,AACCGTTG,-0.0901

row,Sequence,PBM 8-mer E-score
1,AACCGCAA,0.00741
2,AAACAAAG,0.192
3,AAACTATC,0.301
4,ATTAACAA,0.381
5,GAACATTA,0.276
6,TATATAGA,0.434
7,ACGCAGGC,-0.282
8,AGTAATGG,0.124
9,GATTGTAA,0.109
10,AATAATCC,0.26
11,ATATTAAC,0.434
12,TAGGAAAA,0.015
13,CGGAGCCA,-0.2
14,AATCGTGG,-0.0233
15,CTCCCTAA,-0.204
16,ATATATGA,0.439
17,CTAAATTA,0.336
18,ATGCAGAA,0.0633
19,CTTACTTC,0.208

# Source: the supplement of paper PMC4466236
